# Inconclusive results are not listed. Calls of active or inactive are those of the source. Calls follow the shape of the dose curve; as a rule, active = well fitted activation curve with a large enough effect; inconclusive = small, poorly fitted or top-dose-only effect, or effect the other way; inactive = flat fitted curve, though single readings scatter.
# Experiment: Cellular Toxicity (caspase-3) NIH 3T3 (AID 666);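 also: caspase signal read after 16 h compound exposure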
# Conditions: NIH 3T3 caspase-3 activation, apoptosis/toxicity, 0% DMSO, 100% is 100 µM tamoxifen; series mostly up to 92.2 µM; caspase-3 activation: at the top concentration
# Description: NIH Chemical Genomics Center [NCGC]
# NIH Molecular Libraries Screening Centers Network [MLSCN]
# National Institutes of Environmental Health Sciences [NIEHS]
# National Toxicology Program [NTP]
# We have developed a 1536-well cell-based assay for quantitative high throughput screening (qHTS) against a number of cell lines to determine in vitro caspase 3/7 of small molecules. This particular assay uses the NIH 3T3 cell line which is derived from mouse fibroblasts.
# NCGC Assay Protocol Summary:
# The Caspase-Glo 3/7 assay (Promega) is a homogeneous method to measure caspase-3 and caspase-7 activities in cultured cells. The quantitation of caspase 3/7 activity is based on the cleavage of a peptide-aminoluciferin substrate. After caspase cleaves the substrate the free aminoluciferin is liberated and serves as the substrate of luciferase, which generates the light. The luminescent signal is proportional to amount of caspase 3/7 activity present.
# Using the Caspase-Glo 3/7 assay, the amount of caspase 3/7 activity was measured in the NIH 3T3 cell line with complete culture medium following compound treatment for 16 hours. The assay was performed in opaque white 1536-well plates. In the screen, tamoxifen and doxorubicin were used as positive controls. Library compounds were measured for their ability to cause the activation of caspase 3/7 in the cell line, as reflected by an increase in luminescence signal, in a concentration-dependent manner. Data were normalized to the controls for basal activity (DMSO only) and 100% stimulation (100 uM tamoxifen). AC50 values were determined from concentration-response data modeled with the standard Hill equation.
# qHTS protocol for caspase 3/7 assay in NIH 3T3 cells
# [Step] [Parameter] [Value] [Description]
# 1. Reagent; 5 uL; 1000 NIH 3T3 cells/well
# 2. Time; 5 hr; 37 °C incubation
# 4. Controls; 23 nL; Tamoxifen 0.23 uM to 100 uM & Doxorubicin 7.0 pM to 100 uM
# 5. Time; 16 hr; 37 °C incubation
# 6. Reagent; 5 uL; Caspase-Glo 3/7 reagent
# 7. Time; 20 min; Room Temperature
# 8. Detection; Luminescence; Viewlux plate reader
# Keywords: caspase 3/7, apoptosis, NIH 3T3 cell line, luminescence, NTPHTS, NTPHTS_NCGC, NIEHS, EPA, DSSTox, MLSMR, MLSCN, NIH Roadmap, qHTS, NCGC
row,SMILES,caspase-3 activation
1,Brc1cc(Br)c(Oc2cc(Br)c(Br)cc2Br)cc1Br,1.13% (inactive)
2,O=[N+]([O-])c1ccc(F)cc1F,-2.87% (inactive)
3,CCOC(=O)C1OC1c1ccccc1 (stereo not given),23.9% (inactive)
4,CC(C)S,1.77% (inactive)
5,C=CC(=O)OCCCCCCOC(=O)C=C,-11.3% (inactive)
6,OCC(CBr)(CBr)CBr,-4.18% (inactive)
7,Oc1ccc(O)c2c(O)cccc12,-14.9% (inactive)
8,CC(=O)OC(C(=O)c1ccccc1)c1ccccc1 (stereo not given),-8.25% (inactive)
9,Oc1c(Cl)cc(Cl)c(Cl)c1Cl,-2.77% (inactive)
10,NC(=O)c1ccc([N+](=O)[O-])cc1,-5.54% (inactive)
11,c1ccc(CSCc2ccccc2)cc1,-5.94% (inactive)
12,CCCCCCN,-0.443% (inactive)
13,Brc1ccc(-c2ccccc2)cc1,-4.2% (inactive)
14,C/C=C/C=C/C=O,-11% (inactive)
15,CCOc1ccc2nc(N)sc2c1,-14.2% (inactive)
16,Nc1ccccc1O,-7.13% (inactive)
17,CCCCCCCC/C=C\CCCCCCCC(=O)N(CCO)CCO,-1.66% (inactive)
18,CCc1ccc(C(c2ccc(CC)cc2)C(Cl)Cl)cc1,2.94% (inactive)
19,CCC(Cl)CC(Cl)C(Cl)C(Cl)C(Cl)C(C)Cl (stereo not given),-3.08% (inactive)
20,C=C(C#N)C(=O)OCC,-0.464% (inactive)

row,SMILES,caspase-3 activation
1,c1ccc(Nc2cccc3ccccc23)cc1,0.71% (inactive)
2,Cc1cc(-c2ccc(N=Nc3cc(S(=O)(=O)O)c4ccccc4c3N)c(C)c2)ccc1N=Nc1cc(S(=O)(=O)O)c2ccccc2c1N,-8.92% (inactive)
3,Cc1ccc(N)cc1[N+](=O)[O-],-0.249% (inactive)
4,COc1ccc(C(=O)Nc2ccccc2)cc1[N+](=O)[O-],-18.3% (inactive)
5,CC(CCC(=O)O)(c1ccc(O)cc1)c1ccc(O)cc1,-1.19% (inactive)
6,C1CCCNCC1,-4.52% (inactive)
7,Cc1cccnc1,0.234% (inactive)
8,CCCC(=O)OC(=O)CCC,-1.1% (inactive)
9,OC1CCCCC1,-1.39% (inactive)
10,Cc1ccccc1OCC1CO1 (stereo not given),16.2% (inactive)
11,O=C(OCC1CO1)C1CCCCC1C(=O)OCC1CO1 (stereo not given),1.05% (inactive)
12,Nc1ccc(N)c(Cl)c1,-9.48% (inactive)
13,NC(=O)Nc1nc2ccccc2[nH]1,-8.08% (inactive)
14,CCCCC(CC)COCCCN (stereo not given),-1.45% (inactive)
15,CCNC(=S)NCC,1.81% (inactive)
16,Nc1cc([N+](=O)[O-])ccc1O,-3.03% (inactive)
17,CN(C)c1ccc(C(=N)c2ccc(N(C)C)cc2)cc1,12.6% (inactive)
18,C=CC1CO1 (stereo not given),0.585% (inactive)
19,C=CC(=O)CC,-1.51% (inactive)
20,C[Si](C)(C)Cl,1.19% (inactive)
